Measured values: the supplement of paper PMC10849652
Targets with a hit are over-represented here; the source holds about 7,900 in all. About 0.6% of all pairs of compound and target were hits.

Assays:
Experiment in all cases: log2 fold change, soluble protein after heating vs DMSO (PISA); higher = thermal stabilisation; K562 cells, 10 uM, 30 min; active = over 0.2 and 3.5 SD of the protein, either way, in both replicates (recomputed)
AAGAB = AAGAB (UniProt Q6PD74)
Outline: (§1)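 Soluble protein was quantified by TMTpro 16plex LC-MS/MS after channel sums were equalised. It was obtained as the supernatant after 21,000xg for 90 min from pooled aliquots of K562 cells (2×10^6 cells/mL, 10 μM compound, 30 min) heated for 3 min across 48°C-58°C and extracted in PBS with 0.5% NP-40 at 4°C. Thermal stability values are relative to control samples and come from duplicates. They are given as log2 fold changes.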

AAK1 [1] = biological target: AAK1 (UniProt A0A096LP25)
Outline: as §1

AAK1 [2] = biological target: AAK1 (UniProt Q2M2I8)
Outline: as §1

Measured: log2 fold change

Chain of AAK1 (UniProt Q2M2I8) (Q2M2I8 whole entry, looked up): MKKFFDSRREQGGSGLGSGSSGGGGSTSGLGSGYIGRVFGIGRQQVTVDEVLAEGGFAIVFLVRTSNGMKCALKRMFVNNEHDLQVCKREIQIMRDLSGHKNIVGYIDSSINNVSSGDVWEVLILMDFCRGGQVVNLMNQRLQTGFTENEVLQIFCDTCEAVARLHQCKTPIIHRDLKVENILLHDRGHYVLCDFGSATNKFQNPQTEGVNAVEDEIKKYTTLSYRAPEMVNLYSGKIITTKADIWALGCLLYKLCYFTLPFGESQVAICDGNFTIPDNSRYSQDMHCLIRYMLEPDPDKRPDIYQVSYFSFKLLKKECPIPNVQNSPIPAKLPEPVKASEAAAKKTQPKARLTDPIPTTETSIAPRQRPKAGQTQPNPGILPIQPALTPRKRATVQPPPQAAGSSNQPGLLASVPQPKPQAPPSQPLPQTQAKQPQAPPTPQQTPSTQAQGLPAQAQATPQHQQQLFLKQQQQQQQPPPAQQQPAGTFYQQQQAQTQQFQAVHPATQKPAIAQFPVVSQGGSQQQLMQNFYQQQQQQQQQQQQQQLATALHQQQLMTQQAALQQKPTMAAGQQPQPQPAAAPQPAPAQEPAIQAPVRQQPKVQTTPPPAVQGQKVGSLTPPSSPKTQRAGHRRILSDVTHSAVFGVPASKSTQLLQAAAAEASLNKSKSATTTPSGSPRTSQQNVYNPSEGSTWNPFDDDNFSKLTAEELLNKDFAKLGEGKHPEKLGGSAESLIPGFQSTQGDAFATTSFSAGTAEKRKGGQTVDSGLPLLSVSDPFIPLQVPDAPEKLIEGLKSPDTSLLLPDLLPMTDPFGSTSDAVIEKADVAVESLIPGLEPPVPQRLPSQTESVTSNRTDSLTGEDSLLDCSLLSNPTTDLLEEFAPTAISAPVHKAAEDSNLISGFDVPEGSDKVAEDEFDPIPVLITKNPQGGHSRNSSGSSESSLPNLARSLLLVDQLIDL
Chain of AAGAB (Q6PD74 whole entry, looked up): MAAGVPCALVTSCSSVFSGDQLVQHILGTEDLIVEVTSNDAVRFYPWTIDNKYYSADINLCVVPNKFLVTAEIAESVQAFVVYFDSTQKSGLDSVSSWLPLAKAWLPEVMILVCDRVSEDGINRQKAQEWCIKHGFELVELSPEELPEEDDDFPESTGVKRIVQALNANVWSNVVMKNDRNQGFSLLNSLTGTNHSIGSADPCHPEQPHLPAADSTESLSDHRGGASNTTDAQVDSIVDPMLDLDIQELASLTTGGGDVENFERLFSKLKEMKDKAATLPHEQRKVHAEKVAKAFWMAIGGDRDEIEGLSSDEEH

c1cc(OCCN2CCCCC2)cc(-c2n[nH]c3ccc(-c4nnc[nH]4)cc23)c1
inactive: AAGAB -0.158 | AAK1 [1] 0.142 | AAK1 [2] 0.052

Cc1ccc(C(=O)N(CCCN)[C@@H](c2nc3cc(Cl)ccc3c(=O)n2Cc2ccccc2)C(C)C)cc1 [ispinesib]
inactive: AAGAB -0.017 | AAK1 [1] 0.011 | AAK1 [2] 0.091

CCN(CC)Cc1ccc2cc(COC(=O)Nc3ccc(C(=O)NO)cc3)ccc2c1 [givinostat]
inactive: AAGAB -0.004 | AAK1 [1] 0.056 | AAK1 [2] 0.042

Cn1cc(-c2ccc3c(c2)CCN3C(=O)Cc2cccc(C(F)(F)F)c2)c2c(N)ncnc21
inactive: AAGAB -0.197 | AAK1 [1] -0.05 | AAK1 [2] -0.011

NC(=O)c1cnc(N[C@@H]2CCCC[C@@H]2N)nc1Nc1cccc(-n2nccn2)c1
inactive: AAGAB -0.028 | AAK1 [1] 0.048 | AAK1 [2] 0.055

Cc1nc(Nc2ncc(C(=O)Nc3c(C)cccc3Cl)s2)cc(N2CCN(CCO)CC2)n1 [dasatinib]
inactive: AAGAB -0.161 | AAK1 [1] -0.18 | AAK1 [2] -0.203

C/C(=N\NC(=O)c1cccc(S(=O)(=O)N2CCOCC2)c1)c1cc(Cl)ccc1O
inactive: AAGAB 0.088 | AAK1 [1] -0.092 | AAK1 [2] -0.055

Cn1c2cc(S(C)=O)sc2c2cnn(Cc3cccc(N)c3)c(=O)c21 (configuration not stated)
inactive: AAGAB 0.125 | AAK1 [1] -0.073 | AAK1 [2] -0.108

CO[C@H]1C[C@@H]2CC[C@@H](C)[C@@](O)(O2)C(=O)C(=O)N2CCCC[C@H]2C(=O)O[C@H]([C@H](C)C[C@@H]2CC[C@H](n3cnnn3)[C@H](OC)C2)CC(=O)[C@H](C)/C=C(\C)[C@@H](O)[C@@H](OC)C(=O)[C@H](C)C[C@H](C)/C=C/C=C/C=C/1C [zotarolimus]
inactive: AAGAB -0.093 | AAK1 [1] -0.095 | AAK1 [2] -0.004
